Results published in PubChem BioAssay (NCATS).
Several values for one entry are separate records, joined by “and”; a condition that tells them apart may be missing. Identical values can stand only once. Records with an inconclusive call do not appear. Activity calls are given as the source filed them. Unless noted, calls come from the whole dose curve; as a rule, active = well fitted curve in either direction with a large enough effect (not every such curve was filed as active); inconclusive = small, poorly fitted or top-dose-only effect, or another doubt; inactive = flat fitted curve, though single readings scatter.

Experiments:
[1] = AP1 Signaling Pathway (AID 357); settings: ME-180 (cervical carcinoma) AP-1-bla reporter, EGF-induced, beta-lactamase ratio, 5 h;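 note: ME-180 reporter cells stimulated with EGF at its EC50 level; % is set by controls: 0 for no effect and ±100 for the full control effect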
Outline: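 Titration-series screen for positive or negative modulators of EC50 EGF-induced signaling in ME-180 cells carrying an AP-1-driven beta-lactamase reporter. After 5 hours at 37 degrees Celsius, CCF4 460nm/530nm emission ratio gave %Activity; AC50 values derived.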

[2] = target: Cytochrome P450 1A2 (Homo sapiens) (UniProt P05177); experiment: p450-cyp1a2 (AID 410; calls by dose curve; note: potency is the fitted concentration of half-maximal effect;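 for activity change, negative = inhibition: -100% = full effect of reference inhibitor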); settings: recombinant CYP1A2, luciferin-ME demethylation, luminescence; series mostly up to 25.6 µM
Outline: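 20nM CYP1A2, 100uM Luciferin-ME (=Km), 100mM KPO4; cpd 10 min RT; +NADPH regen, 60 min RT; stop/detect 20 min; luminescence. Normalized to furafylline 57 uM = full inhibition.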

[3] = NFAT Signaling Pathway (AID 444); settings: Jurkat NFAT-bla M1, carbachol, beta-lactamase ratio, 5 h;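 note: carbachol stimulus at about its EC50 of 1 µM final; % is set by controls: 0 for no effect and ±100 for the full control effect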
Outline: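 Read-out: CCF4 FRET ratio (460 nm/530 nm) after 1 h RT dye loading, used for %activity and AC50 from titration series. Cells: Jurkat NFAT-β-lactamase/M1 line, treated with compound plus 1 uM carbachol for 5 h, 37 °C.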

[4] = target: Lysosomal acid glucosylceramidase (Homo sapiens) (UniProt P04062); experiment: Glucocerebrosidase-p2 (AID 348; in the data active = potency below about 10 µM; note: potency is the fitted concentration of half-maximal effect); settings: purified GBA, blue fluorogenic substrate, 40 min
Outline: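 Normal human glucocerebrosidase (0.2 nM) with blue fluorogenic substrate (80 uM final) in citrate/phosphate pH 5.9 with 10mM sodium taurocholate, 0.01% tween-20; 40 min RT, NaOH/glycine stop; fluorescence Ex 365/Em 440; AC50 from a titration from 0.6 nM upwards.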

Sequence of Cytochrome P450 1A2 (Homo sapiens) (P05177 whole entry, looked up): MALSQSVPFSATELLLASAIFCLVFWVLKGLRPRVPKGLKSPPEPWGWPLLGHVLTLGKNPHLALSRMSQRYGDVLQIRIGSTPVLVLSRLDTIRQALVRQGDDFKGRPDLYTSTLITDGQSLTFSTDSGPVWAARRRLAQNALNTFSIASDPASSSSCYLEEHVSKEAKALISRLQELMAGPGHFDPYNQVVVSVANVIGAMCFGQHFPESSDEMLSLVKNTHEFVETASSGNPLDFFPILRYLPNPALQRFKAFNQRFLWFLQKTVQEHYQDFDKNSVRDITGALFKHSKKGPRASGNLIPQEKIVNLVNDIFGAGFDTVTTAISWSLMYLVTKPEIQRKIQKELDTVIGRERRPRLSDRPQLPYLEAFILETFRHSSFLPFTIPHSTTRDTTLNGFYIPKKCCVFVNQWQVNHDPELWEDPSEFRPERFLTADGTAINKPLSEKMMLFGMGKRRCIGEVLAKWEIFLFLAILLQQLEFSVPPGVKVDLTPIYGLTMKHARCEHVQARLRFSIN
Sequence of Lysosomal acid glucosylceramidase (Homo sapiens) (P04062 whole entry, looked up): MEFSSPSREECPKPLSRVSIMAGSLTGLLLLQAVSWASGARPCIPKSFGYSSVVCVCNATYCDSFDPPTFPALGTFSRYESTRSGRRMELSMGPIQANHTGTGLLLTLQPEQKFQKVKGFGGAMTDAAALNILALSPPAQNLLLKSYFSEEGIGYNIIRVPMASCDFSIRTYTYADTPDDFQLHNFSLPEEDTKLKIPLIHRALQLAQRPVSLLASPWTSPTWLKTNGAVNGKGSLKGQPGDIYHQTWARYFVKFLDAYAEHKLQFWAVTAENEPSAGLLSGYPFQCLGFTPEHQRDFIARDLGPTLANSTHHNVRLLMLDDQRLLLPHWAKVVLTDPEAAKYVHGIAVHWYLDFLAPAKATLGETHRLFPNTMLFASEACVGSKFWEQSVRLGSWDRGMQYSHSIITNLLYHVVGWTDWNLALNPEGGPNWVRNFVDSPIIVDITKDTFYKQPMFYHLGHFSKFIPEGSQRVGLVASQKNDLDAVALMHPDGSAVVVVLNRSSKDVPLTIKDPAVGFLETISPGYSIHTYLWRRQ

With `CC1=C(CC(=O)O)c2cc(F)ccc2/C1=C\c1ccc(S(C)(=O)=O)cc1` the activity change, negative = inhibition ([1]; at 38 µM (top of the series)) was 11.6% (inactive) and the Potency [2] was 12.6 µM (active).

For `Cc1ncc([N+](=O)[O-])n1CC(O)CCl` (stereo unspecified), the activity change, negative = inhibition ([1]; at 17.2 µM (top of the series)) was 0.517% (inactive).

With `CC(C)NC[C@H](O)c1ccc(O)c(O)c1` the activity change, negative = inhibition ([1]; at 17.2 µM (top of the series)) was 3.55% (inactive) and -12.3% (inactive) and the activity change, negative = inhibition ([1]; at 38 µM (top of the series)) was -3.34% (inactive) [middle of 4 runs].

With `NC1CCN(c2cccc(Cl)n2)CC1` the activity change, negative = inhibition ([1]; at 38 µM (top of the series)) was 2.98% (inactive) and the Potency [2] was 20 µM (active) and 15.8 µM (active).

With `CNCCC(Oc1ccc(C(F)(F)F)cc1)c1ccccc1` (stereo unspecified) the activity change, negative = inhibition ([1]; at 17.2 µM (top of the series)) was 21.9% (inactive).

In the case of `CC1=C(/C=C/C(C)=C/C=C/C(C)=C/C(=O)O)C(C)(C)CCC1`, the activity change, negative = inhibition ([1]; at 17.2 µM (top of the series)) is reported as -14.6% (inactive).

In the case of `C[C@]12CC[C@@H]3c4ccc(O)cc4CC[C@H]3[C@@H]1CCC2=O`, the activity change, negative = inhibition ([1]; at 17.2 µM (top of the series)) is reported as -1.97% (inactive).

With `CC(=O)OCC(=O)[C@@]1(O)CC[C@H]2[C@@H]3CCC4=CC(=O)CC[C@]4(C)[C@H]3C(=O)C[C@@]21C` the activity change, negative = inhibition ([1]; at 17.2 µM (top of the series)) was 0.362% (inactive).

In the case of `CC[C@H]1CN2CCc3cc(OC)c(OC)cc3[C@@H]2C[C@@H]1C[C@H]1NCCc2cc(OC)c(OC)cc21`, the activity change, negative = inhibition ([1]; at 17.2 µM (top of the series)) is reported as -119% (active).

In the case of `C[C@@H]1C[C@H]2[C@@H]3C[C@H](F)C4=CC(=O)C=C[C@]4(C)[C@@]3(F)[C@@H](O)C[C@]2(C)[C@@]1(O)C(=O)CO`, the activity change, negative = inhibition ([1]; at 17.2 µM (top of the series)) is reported as -11.1% (inactive).

With `c1ccc(CN(CC2=NCCN2)c2ccccc2)cc1` the activity change, negative = inhibition ([1]; at 17.2 µM (top of the series)) was 6.18% (inactive) and 2.47% (inactive) and 4.31% (inactive) and the Potency [2] was “inactive”.

In the case of `CCN(CC)CCNC(=O)c1cc(Cl)c(N)cc1OC`, the activity change, negative = inhibition ([1]; at 17.2 µM (top of the series)) is reported as 0.248% (inactive) and 1.7% (inactive), the activity change, negative = inhibition ([1]; at 38 µM (top of the series)) is reported as 17% (inactive) and the Potency [2] is reported as 15.8 µM (active).

For `N=c1c[n+](N2CCOCC2)[n-]o1`, the activity change, negative = inhibition ([1]; at 17.2 µM (top of the series)) was 18.9% (inactive), the activity change, negative = inhibition ([1]; at 38 µM (top of the series)) was 9.68% (inactive) and the activity change, negative = inhibition ([3]; at 38 µM (top of the series)) was 3.52% (inactive).

For `CC(=O)c1ccc2c(c1)N(CCCN(C)C)c1ccccc1S2`, the activity change, negative = inhibition ([1]; at 17.2 µM (top of the series)) was 24.3% (inactive) and the Potency [2] was 1.58 µM (active).

In the case of `CN1[C@@H]2CC(OC(=O)[C@H](CO)c3ccccc3)C[C@H]1[C@@H]1O[C@@H]12` (stereo partly specified), the activity change, negative = inhibition ([1]; at 17.2 µM (top of the series)) is reported as -6.51% (inactive).

In the case of `COc1ccc(Cl)cc1C(=O)NCCc1ccc(S(=O)(=O)NC(=O)NC2CCCCC2)cc1`, the activity change, negative = inhibition ([1]; at 17.2 µM (top of the series)) is reported as -12.3% (inactive) and -19.5% (inactive), the activity change, negative = inhibition ([1]; at 38 µM (top of the series)) is reported as -26.7% (inactive) and the Potency [2] is reported as “inactive”.

With `CC(C)C(=O)c1c(C(C)C)nn2ccccc12` the activity change, negative = inhibition ([1]; at 38 µM (top of the series)) was -2.6% (inactive) and the Potency [2] was 1.26 µM (active) and 631 nM (active).

With `CC(COc1ccccc1)NC(C)C(O)c1ccc(O)cc1` (stereo unspecified) the activity change, negative = inhibition ([1]; at 17.2 µM (top of the series)) was 9.92% (inactive).

In the case of `Nc1cc(=O)[nH]c(N)n1`, the activity change, negative = inhibition ([1]; at 38 µM (top of the series)) is reported as -5.58% (inactive) and the Potency [2] is reported as “inactive”.

With `CC1=C(CC(=O)O)c2cc(F)ccc2/C1=C\c1ccc(S(C)=O)cc1` (stereo unspecified) the activity change, negative = inhibition ([1]; at 17.2 µM (top of the series)) was 6.13% (inactive), the activity change, negative = inhibition ([1]; at 38 µM (top of the series)) was -0.0105% (inactive) and the Potency [2] was 12.6 µM (active) and 3.98 µM (active).

For `CCOc1ccc2ccccc2c1C(=O)N[C@@H]1C(=O)N2[C@@H]1SC(C)(C)[C@@H]2C(=O)O`, the activity change, negative = inhibition ([1]; at 17.2 µM (top of the series)) was 0.437% (inactive) and the Potency [2] was “inactive”.

With `c1ccc2c(CC3=NCCN3)cccc2c1` the activity change, negative = inhibition ([1]; at 17.2 µM (top of the series)) was 14% (inactive) and 7.7% (inactive) and the Potency [2] was “inactive”.

With `OCC(O)CN1CCN(c2ccccc2)CC1` (stereo unspecified) the activity change, negative = inhibition ([1]; at 17.2 µM (top of the series)) was -1.76% (inactive).

With `C#CCN(C)Cc1ccccc1` the activity change, negative = inhibition ([1]; at 17.2 µM (top of the series)) was -4.72% (inactive) and 6.12% (inactive), the activity change, negative = inhibition ([1]; at 38 µM (top of the series)) was 1.9% (inactive) and the Potency [2] was “inactive”.

With `O=C(CCCN1CCN(c2ccccn2)CC1)c1ccc(F)cc1` the activity change, negative = inhibition ([1]; at 17.2 µM (top of the series)) was 7.66% (inactive).

In the case of `Cc1cccc(Nc2cc(Cl)nc(SCC(=O)O)n2)c1C`, the Potency [4] is reported as > 11.4 µM (inactive), the activity change, negative = inhibition ([1]; at 7.69 µM (top of the series)) is reported as 3.12% (inactive) and the Potency [2] is reported as “inactive”. For the same compound, the activity change, negative = inhibition ([3]; at 7.69 µM (top of the series)) was 11.7% (inactive).

With `CCN(CC)CCOC(=O)C1(C2CCCCC2)CCCCC1` the activity change, negative = inhibition ([1]; at 17.2 µM (top of the series)) was 21% (inactive) and the activity change, negative = inhibition ([1]; at 38 µM (top of the series)) was 20.8% (inactive).

In the case of `CNC(=O)Oc1ccc2c(c1)[C@]1(C)CCN(C)[C@@H]1N2C`, the activity change, negative = inhibition ([1]; at 17.2 µM (top of the series)) is reported as 8.81% (inactive).

For `OCCN1CCN(CCCN2c3ccccc3Sc3ccc(Cl)cc32)CC1`, the activity change, negative = inhibition ([1]; at 17.2 µM (top of the series)) was 25.4% (inactive) and 10.4% (inactive) and the activity change, negative = inhibition ([1]; at 38 µM (top of the series)) was 7.4% (inactive).

For `CCCCN1CCCC[C@H]1C(=O)Nc1c(C)cccc1C`, the activity change, negative = inhibition ([1]; at 17.2 µM (top of the series)) was 0.542% (inactive) and the Potency [2] was 5.01 µM (active).

With `CN(C)CCOC(C)(c1ccccc1)c1ccccn1` (stereo unspecified) the activity change, negative = inhibition ([1]; at 17.2 µM (top of the series)) was 4.21% (inactive).

For `CCCCOc1cc(C(=O)OCCN(CC)CC)ccc1N`, the activity change, negative = inhibition ([1]; at 17.2 µM (top of the series)) was -0.742% (inactive).

For `Cn1cc[nH]c1=S`, the activity change, negative = inhibition ([1]; at 17.2 µM (top of the series)) was -7.08% (inactive).

For `CCn1cc(C(=O)O)c(=O)c2cnc(N3CCNCC3)nc21`, the activity change, negative = inhibition ([1]; at 17.2 µM (top of the series)) was 8.66% (inactive) and 0.464% (inactive) and the Potency [2] was “inactive”.

With `COc1ccc2c(c1)C(=O)N(CCc1ccc(S(=O)(=O)NC(=O)NC3CCCCC3)cc1)C(=O)C2(C)C` the activity change, negative = inhibition ([1]; at 17.2 µM (top of the series)) was 12.1% (inactive) and the Potency [2] was “inactive”.

With `CCC(=O)c1ccc(O)cc1` the activity change, negative = inhibition ([1]; at 17.2 µM (top of the series)) was -4.26% (inactive).

With `CCCc1c(OCCCCc2nn[nH]n2)ccc(C(C)=O)c1O` the activity change, negative = inhibition ([1]; at 17.2 µM (top of the series)) was -20.5% (inactive).

For `CCCCCCCCCCCCCCCC(=O)NCCO`, the activity change, negative = inhibition ([3]; at 38 µM (top of the series)) was 9.44% (inactive).

For `CCCn1cnc2c1c(=O)n(CCCCC(C)=O)c(=O)n2C`, the activity change, negative = inhibition ([3]; at 38 µM (top of the series)) was 9.62% (inactive).
